Results as given in PubChem BioAssay (NCATS).
Results filed as inconclusive are left out. Where a call stands in place of a potency, no number is given. A number with no mark means an inactive call. The source made the active and inactive calls. Calls follow the shape of the dose curve; as a rule, active = well fitted curve in the direction sought with a large enough effect; inconclusive = small, poorly fitted or top-dose-only effect, or another doubt; inactive = no such curve, though single readings can be large; an effect the other way counts as inactive or inconclusive. Peptide text beside a SMILES is read from it. * marks the point of attachment. PhAc = O=C(Cc1ccccc1)*

Experiments:
[1] = target: Cellular tumor antigen p53 (Homo sapiens) (UniProt P04637); test: Primary qHTS for small molecule compounds that upregulate eGFP-tagged delta133p53alpha (in N-terminal) cells. (AID 2060322); conditions: NCI-H358 eGFP-delta133p53alpha fluorescence, 24 h; activation: stronger effect = higher value; also: nearly all actives have a fitted effect of over 75% in size; also: potency is read from the fitted curve at half-maximal effect; as to activation: series mostly up to about 56 µM
Cellular tumor antigen p53 (Homo sapiens), sequence (P04637 whole entry, looked up): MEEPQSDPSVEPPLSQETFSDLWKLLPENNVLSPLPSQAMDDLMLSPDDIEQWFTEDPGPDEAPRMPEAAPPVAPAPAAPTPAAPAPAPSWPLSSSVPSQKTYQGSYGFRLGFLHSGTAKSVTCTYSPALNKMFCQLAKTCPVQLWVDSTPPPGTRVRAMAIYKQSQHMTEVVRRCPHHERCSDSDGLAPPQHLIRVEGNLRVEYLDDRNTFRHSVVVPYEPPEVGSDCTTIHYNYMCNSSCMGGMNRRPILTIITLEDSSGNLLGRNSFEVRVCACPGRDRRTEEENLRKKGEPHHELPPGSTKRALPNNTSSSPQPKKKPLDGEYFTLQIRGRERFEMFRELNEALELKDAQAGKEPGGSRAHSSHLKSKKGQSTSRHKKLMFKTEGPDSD
Procedure, shortened: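 NCI-H358 cells pre-induced 24 h with 10 ng/ml doxycycline to express N-terminal eGFP-delta133p53alpha, then dosed 24 h at 37C without doxycycline; fixed, Hoechst-stained, GFP intensity by laser scanning cytometry, normalized to DMSO (0%) and 57.5 uM 5-azacytidine (100%).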

[2] = target: Aldehyde dehydrogenase, mitochondrial (Homo sapiens) (UniProt P05091); test: qHTS for Inhibitors of the Aldehyde Dehydrogenase Family (ALDH2) Primary screen (AID 2061308); also: nearly all actives have a fitted effect of over 55% in size
[3] = target: Retinaldehyde dehydrogenase 3 (Homo sapiens) (UniProt P47895); test: qHTS for Inhibitors of the Aldehyde Dehydrogenase Family (ALDH1A3) Validation screen (AID 2061312); also: nearly all actives have a fitted effect of over 45% in size
[4] = target: Retinaldehyde dehydrogenase 3 (Homo sapiens) (UniProt P47895); test: qHTS for Inhibitors of the Aldehyde Dehydrogenase Family (ALDH1A3) Primary screen (AID 2061315)

Compound | activation [1] [%] | Potency [2] | Potency [3] | Potency [4] | Potency [1] | activity change, negative = inhibition [2] | activity change, negative = inhibition [3] | activity change, negative = inhibition [4]
CCO[C@H]1CN(C2CCC(O)(c3ccc4c(c3)OCO4)CC2)C[C@@H]1NC(=O)CNC(=O)c1cccc(C(F)(F)F)c1 (stereo partly drawn) | 10.5 | inactive | inactive | inactive | – | – | – | –
CCc1cc2c(=O)c(-c3nc4ccccc4s3)coc2c(CN2CCCCC2)c1O | 0.955 | inactive | inactive | inactive | – | – | – | –
CNC(=O)c1ccccc1Nc1nc(Nc2ccc(N3CCNCC3)cc2)ncc1Cl | – | inactive | inactive | inactive | 1.35 µM (active) | – | – | –
Cn1c(=O)cc(N2CCCC(N)C2)n(Cc2cc(F)ccc2C#N)c1=O (stereo not drawn) | -2.86 | inactive | inactive | inactive | – | – | – | –
CCCCCCOc1cc2c(cc1N(C)c1ncc(C(=O)O)cn1)C(C)(C)CCC2(C)C | -3.82 | inactive | inactive | inactive | – | – | – | –
Cc1oc(S(=O)(=O)N2CCCCC2)cc1NC(=O)Nc1ccccc1 | 0.955 | inactive | inactive | inactive | – | – | – | –
O=C(NCC1(N2CCN(c3ccccc3)CC2)CCOCC1)c1cccnc1Sc1ccccc1 | -3.34 | inactive | inactive | inactive | – | – | – | –
CN1CCN(C2=Nc3ccccc3Nc3ccc(OS(=O)(=O)C(F)(F)F)cc32)CC1 | -11.9 | inactive | inactive | inactive | – | – | – | –
O=c1cc(OCc2ccc(F)cc2)ccn1-c1ccc(OCCN2CCCC2)cc1 | -0.955 | inactive | inactive | inactive | – | – | – | –
Cc1ccc(-c2c(-c3nn(C)c4ncnc(N5CCC(N6CCCCC6)C5)c34)cnn2C)cc1 (stereo not drawn) | 2.39 | inactive | inactive | inactive | – | – | – | –
COc1ccc2[nH]c3c(-c4cccc5ccccc45)nccc3c2c1 | – | inactive | inactive | inactive | 26.9 µM (active) | – | – | –
CC1=C(C(=O)Nc2cc(Cl)ccc2Cl)C(c2ccco2)C2=C(CCCC2=O)N1 (stereo not drawn) | 17.7 | inactive | inactive | inactive | – | – | – | –
Cc1c(C2=CCN(C(=O)N(C)C(C)C)CC2)nnn1-c1cccnc1F | -9.55 | inactive | inactive | inactive | – | – | – | –
C[C@@H](O)[C@H](NC(=O)c1ccc(C#Cc2ccc(CN3CCOCC3)cc2)cc1)C(=O)NO | -6.68 | inactive | inactive | inactive | – | – | – | –
COc1ccc(N2CCN(CCCNC(=O)Cn3c(=O)c4cccn4c4c(C)ccnc43)CC2)cc1 | 0.477 | inactive | inactive | inactive | – | – | – | –
CN(C)[C@@H]1CCc2[nH]c3ccc(NC(=O)c4ccc(F)cc4)cc3c2C1 | 0.477 | inactive | inactive | inactive | – | – | – | –
NC(=O)CCCSc1nc(N)nc(-c2c(Cl)cc3c4c(cccc24)COC3)n1 | -8.59 | inactive | inactive | inactive | – | – | – | –
O=C(O)C1CN(Cc2ccc(-c3nc4cc(Cc5ccccc5F)ccc4s3)c(F)c2)C1 | -12.4 | – | – | – | – | -1.77% [at 11.2 µM] | -10% [at 20.1 µM] | -4.23% [at 11.2 µM]
COc1cccc(N2CCN(C3=Nc4c(F)cccc4[C@H](CC(=O)O)N3c3cc(C(F)(F)F)ccc3OC)CC2)c1 | -5.73 | inactive | inactive | inactive | – | – | – | –
Clc1ccc2c(c1)C1=NCCN1c1c(-c3noc(C4CC4)n3)ncn1-2 | -0.477 | inactive | inactive | inactive | – | – | – | –
CN1CCN(c2nc(-c3ccc(C(=O)NC4(C(=O)NCC#N)CCCCC4)cc3)cs2)CC1 | -19.1 | inactive | inactive | inactive | – | – | – | –
O=C(NCCN1CCC(n2c(=O)[nH]c3ccccc32)CC1)c1cc2cc(F)ccc2[nH]1 | 23.9 | inactive | inactive | inactive | – | – | – | –
O=C(CC(c1ccccc1)c1ccccc1)N1CCN(C(c2ccccc2)c2ccccc2)CC1 | 2.86 | inactive | inactive | inactive | – | – | – | –
COc1cc(Nc2nc3c(s2)CCCC3c2ccc(F)cc2)ccc1-n1cnc(C)c1 (stereo not drawn) | -13.4 | inactive | inactive | inactive | – | – | – | –
NC(=O)c1cccc2cn(-c3ccc(C4CCCNC4)cc3)nc12 (stereo not drawn) | 26.7 | inactive | inactive | inactive | – | – | – | –
CCOC(=O)CNC(=O)[C@@H]1CCCN1C(=O)Cc1ccccc1 (PhAc-Pro-Gly-OEt) | 13.8 | inactive | inactive | inactive | – | – | – | –
O=C(NCC1CCN(Cc2cccc(Cl)c2)CC1)[C@@H]1CCCN(c2ncnc3c2nc2n3CCCC2)C1 | 0 | inactive | inactive | inactive | – | – | – | –
